Laboratory results published in PubChem BioAssay (NCATS).
Several values for one entry are separate records, joined by “and”; a condition that tells them apart may be missing. Equal values may be shown once. Results filed as inconclusive are left out. Activity calls are given as the source filed them. Unless noted, calls follow the shape of the dose curve; as a rule, active = well fitted curve in the direction sought with a large enough effect; inconclusive = small, poorly fitted or top-dose-only effect, or another doubt; inactive = no such curve, though single readings can be large; an effect the other way counts as inactive or inconclusive.

Key:
[1] = target: Cytochrome P450 2D6 (Homo sapiens) (UniProt P10635); assay: Cytochrome P450 family 2 subfamily D member 6 (CYP2D6) small molecule antagonists: luciferase biochemical (cell-free) qHTS assay (AID 1645840; active = well fitted curve in the direction sought with a large enough effect in the repeat runs; an effect the other way counts as inactive or inconclusive; also: nearly all actives have a fitted effect of over 55% in size; also: potency is read from the fitted curve at half-maximal effect)
Procedure, shortened: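 P450-Glo CYP2D6 system: proluciferin substrate converted by enzyme to luciferin, read by luminescence proportional to activity. Enzyme-substrate mix with compound 10 min at room temperature, then NADPH regeneration 1 h before detection reagent.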

[2] = Primary qHTS for small molecule stabilizers of the endoplasmic reticulum resident proteome: Secreted ER Calcium Modulated Protein (SERCaMP) assay (AID 1508630)
Procedure, shortened: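 The SH-SY5Y reporter protocol was run at 3 concentrations up to 38.3 uM (primary) or 11 concentrations (follow-up): 16 h compound, 100 nM thapsigargin for 4 h, then extracellular luciferase luminescence.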

[3] = A High-Content qHTS Against Drug Library for the Identification of Small Molecules that Inhibit DYT1 Early Onset Primary Dystonia-Associated Cell Pathology (AID 1645839; calls by dose curve; also: potency is read from the fitted curve at half-maximal effect)
Procedure, shortened: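 Induced EGFP-delE TorsinA cells are imaged after 48 h of compound treatment. Punctate fusion-protein distribution gives the %pathology value, while nuclei counts flag toxicity. Wild-type EGFP-hTOR1A cells define the normal pattern.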

[4] = Primary qHTS for inhibitors of nuclear receptor binding SET domain protein 2 (NSD2) in an isogenic RCH-ACV NSD2 p.E1099K mutant (9B) (AID 1645876); also: nearly all actives have a fitted effect of over 70% in size; also: potency is read from the fitted curve at half-maximal effect
[5] = Primary qHTS for inhibitors of nuclear receptor binding SET domain protein 2 (NSD2) in an RCH-ACV wild type WT cells (2C) (AID 1645877); also: nearly all actives have a fitted effect of over 70% in size; also: potency is read from the fitted curve at half-maximal effect
[6] = target: Cytochrome P450 2C9 (Homo sapiens) (UniProt P11712); assay: Cytochrome P450 family 2 subfamily C member 9 (CYP2C9) small molecule antagonists: luciferase biochemical (cell-free) qHTS assay (AID 1645842; active = well fitted curve in the direction sought with a large enough effect in the repeat runs; an effect the other way counts as inactive or inconclusive; also: nearly all actives have a fitted effect of over 55% in size; also: potency is read from the fitted curve at half-maximal effect)
Procedure, shortened: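 P450-Glo CYP2C9 system: proluciferin substrate with enzyme in mix containing 0.4% BSA, 10 min at room temperature, then NADPH regeneration solution added and incubated 1 h at 37C. Detection reagent stopped reaction; luminescence read after 20 min as RLU.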

[7] = Cytotoxicity counterscreen for inhibitors of SARS-CoV-2 cell entry (AID 1645845; calls by dose curve; also: nearly all actives have a fitted effect of over 50% in size)
Procedure, shortened: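 After a 15 min room-temperature ATPLite 1step step, luminescence reflected ATP remaining in HEK293-ACE2 cells exposed to compound for 1 h plus 48 h at 37 C, with percent activity set by cell and no-cell controls.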

[8] = Primary qHTS to identify inhibitors of SARS-CoV-2 cell entry (AID 1645846; calls by dose curve; also: nearly all actives have a fitted effect of over 45% in size; also: potency is read from the fitted curve at half-maximal effect); details: activity change, negative = inhibition: at 57.1 µM (top of the series) unless noted
Procedure, shortened: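 HEK293 cells stably expressing human ACE2, pre-treated 1 h with compound, then infected with MLV particles pseudotyped with Wuhan-Hu-1 spike (C-terminal 19-aa truncation). Luciferase luminescence after 48 h at 37 °C, normalised to spike PP and bald PP.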

[9] = target: Cytochrome P450 3A4 (Homo sapiens) (UniProt P08684); assay: Cytochrome P450 family 3 subfamily A member 4 (CYP3A4) small molecule antagonists: luciferase qHTS assay (AID 1645841; active = well fitted curve in the direction sought with a large enough effect in the repeat runs; an effect the other way counts as inactive or inconclusive; also: nearly all actives have a fitted effect of over 45% in size; also: potency is read from the fitted curve at half-maximal effect)
Procedure, shortened: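 P450-Glo CYP3A4 enzyme with proluciferin substrate was preincubated with DMSO-dissolved compounds for 10 min at room temperature. NADPH regeneration solution started a 1 h reaction. Detection reagent stopped it, and luminescence was read after 20 min.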

[10] = target: Rap guanine nucleotide exchange factor 3 (Homo sapiens) (UniProt O95398); assay: Confirmatory qHTS for agonist of cAMP-regulated guanine nucleotide exchange factor 3 (EPAC1) (AID 1645881);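 also: EPAC1 catalysed release of BODIPY-GDP from Rap1B seen as fluorescence loss; nearly all actives have a fitted effect of over 75% in size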
[11] = target: Rap guanine nucleotide exchange factor 4 (Homo sapiens) (UniProt Q8WZA2); assay: Confirmatory qHTS for agonist of cAMP-regulated guanine nucleotide exchange factor 4 (EPAC2) (AID 1645884);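 also: nucleotide exchange releases bodipy-GDP from Rap1 and this lowers its fluorescence; nearly all actives have a fitted effect of over 65% in size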
[12] = target: Rap guanine nucleotide exchange factor 4 (Homo sapiens) (UniProt Q8WZA2); assay: Confirmatory qHTS for antagonist of cAMP-regulated guanine nucleotide exchange factor 4 (EPAC2) (AID 1645885); also: nearly all actives have a fitted effect of over 25% in size; also: potency is read from the fitted curve at half-maximal effect
[13] = target: Papain (Carica papaya) (UniProt P00784); assay: Primary qHTS assay for inhibitors of the protease papain (AID 1645873);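 also: papain turnover of Z-FR-AMC read as the AMC fluorescence gain over 10 min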
[14] = target: Rap guanine nucleotide exchange factor 3 (Homo sapiens) (UniProt O95398); assay: Confirmatory qHTS for antagonist of cAMP-regulated guanine nucleotide exchange factor 3 (EPAC1) (AID 1645880); also: nearly all actives have a fitted effect of over 55% in size
Procedure, shortened: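 Released BODIPY-GDP fluoresces less than Rap1-bound BODIPY-GDP; the signal is followed at 480/540 nm at 5-min intervals over 30 min, after 5 min at room temperature. Reactions contain 100 nM EPAC1, 250 nM RAP1B-BODIPY-GDP and 50 uM GDP; results are normalized to ATA and DMSO.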

[15] = VSVG counterscreen qHTS to identify inhibitors of SARS-CoV-2 cell entry (AID 1645847; calls by dose curve; also: nearly all actives have a fitted effect of over 65% in size)
Procedure, shortened: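 HEK293-ACE2 cells (Expi293F, human ACE2) pretreated 1 h with compound, then infected with MLV-based VSV-G pseudotyped particles for 48 h at 37 C; luciferase luminescence normalized to VSV-G PP and bald PP wells.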

Chain of Cytochrome P450 2C9 (Homo sapiens) (P11712 whole entry, looked up): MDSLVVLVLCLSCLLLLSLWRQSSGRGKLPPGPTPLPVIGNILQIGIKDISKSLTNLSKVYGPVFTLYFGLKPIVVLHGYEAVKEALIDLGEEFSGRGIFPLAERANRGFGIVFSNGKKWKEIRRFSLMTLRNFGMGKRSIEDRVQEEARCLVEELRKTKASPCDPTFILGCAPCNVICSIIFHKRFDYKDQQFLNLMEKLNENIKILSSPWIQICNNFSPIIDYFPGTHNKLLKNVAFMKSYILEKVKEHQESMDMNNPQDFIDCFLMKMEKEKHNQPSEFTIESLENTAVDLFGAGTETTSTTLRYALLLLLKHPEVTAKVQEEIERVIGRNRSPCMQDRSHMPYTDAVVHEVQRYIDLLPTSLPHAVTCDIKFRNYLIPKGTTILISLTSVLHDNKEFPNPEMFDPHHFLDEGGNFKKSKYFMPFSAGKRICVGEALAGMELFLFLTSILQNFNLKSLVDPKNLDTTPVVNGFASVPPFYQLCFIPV
Chain of Rap guanine nucleotide exchange factor 3 (Homo sapiens) (O95398 whole entry, looked up): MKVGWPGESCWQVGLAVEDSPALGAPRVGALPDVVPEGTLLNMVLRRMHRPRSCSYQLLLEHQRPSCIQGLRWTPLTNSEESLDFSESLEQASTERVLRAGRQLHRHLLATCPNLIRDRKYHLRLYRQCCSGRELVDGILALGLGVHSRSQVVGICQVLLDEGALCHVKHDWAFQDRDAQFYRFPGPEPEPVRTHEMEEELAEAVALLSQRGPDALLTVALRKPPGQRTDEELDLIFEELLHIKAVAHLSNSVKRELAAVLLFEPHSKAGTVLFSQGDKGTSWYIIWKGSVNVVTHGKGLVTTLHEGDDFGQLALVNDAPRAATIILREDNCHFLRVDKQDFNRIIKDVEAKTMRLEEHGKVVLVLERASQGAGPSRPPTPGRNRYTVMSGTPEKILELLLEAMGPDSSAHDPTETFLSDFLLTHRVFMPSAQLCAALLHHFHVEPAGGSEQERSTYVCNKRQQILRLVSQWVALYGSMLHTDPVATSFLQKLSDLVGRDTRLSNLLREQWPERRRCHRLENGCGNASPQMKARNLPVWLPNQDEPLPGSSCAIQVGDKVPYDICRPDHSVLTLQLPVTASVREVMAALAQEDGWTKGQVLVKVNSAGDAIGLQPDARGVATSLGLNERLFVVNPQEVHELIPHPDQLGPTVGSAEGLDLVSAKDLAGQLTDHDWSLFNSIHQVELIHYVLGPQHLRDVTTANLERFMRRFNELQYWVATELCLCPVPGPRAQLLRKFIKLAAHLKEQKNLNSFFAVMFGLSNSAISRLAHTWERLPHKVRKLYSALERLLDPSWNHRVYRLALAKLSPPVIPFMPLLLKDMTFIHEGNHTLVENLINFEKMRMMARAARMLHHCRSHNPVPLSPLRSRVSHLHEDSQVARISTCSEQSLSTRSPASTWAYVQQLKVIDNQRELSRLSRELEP
Chain of Cytochrome P450 3A4 (Homo sapiens) (P08684 whole entry, looked up): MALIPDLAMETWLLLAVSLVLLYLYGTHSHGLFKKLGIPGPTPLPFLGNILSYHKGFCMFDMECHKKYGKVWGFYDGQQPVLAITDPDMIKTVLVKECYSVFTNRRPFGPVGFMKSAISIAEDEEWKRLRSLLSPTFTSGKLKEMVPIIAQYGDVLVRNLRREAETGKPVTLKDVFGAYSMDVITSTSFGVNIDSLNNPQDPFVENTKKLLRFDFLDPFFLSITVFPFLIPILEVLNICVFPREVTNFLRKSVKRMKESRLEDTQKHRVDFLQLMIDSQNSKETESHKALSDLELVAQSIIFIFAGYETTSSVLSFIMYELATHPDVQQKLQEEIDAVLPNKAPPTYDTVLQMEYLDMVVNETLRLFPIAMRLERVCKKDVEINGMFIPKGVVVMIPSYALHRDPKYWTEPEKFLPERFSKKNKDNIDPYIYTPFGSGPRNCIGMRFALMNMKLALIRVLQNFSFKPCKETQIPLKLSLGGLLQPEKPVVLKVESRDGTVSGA
Chain of Cytochrome P450 2D6 (Homo sapiens) (P10635 whole entry, looked up): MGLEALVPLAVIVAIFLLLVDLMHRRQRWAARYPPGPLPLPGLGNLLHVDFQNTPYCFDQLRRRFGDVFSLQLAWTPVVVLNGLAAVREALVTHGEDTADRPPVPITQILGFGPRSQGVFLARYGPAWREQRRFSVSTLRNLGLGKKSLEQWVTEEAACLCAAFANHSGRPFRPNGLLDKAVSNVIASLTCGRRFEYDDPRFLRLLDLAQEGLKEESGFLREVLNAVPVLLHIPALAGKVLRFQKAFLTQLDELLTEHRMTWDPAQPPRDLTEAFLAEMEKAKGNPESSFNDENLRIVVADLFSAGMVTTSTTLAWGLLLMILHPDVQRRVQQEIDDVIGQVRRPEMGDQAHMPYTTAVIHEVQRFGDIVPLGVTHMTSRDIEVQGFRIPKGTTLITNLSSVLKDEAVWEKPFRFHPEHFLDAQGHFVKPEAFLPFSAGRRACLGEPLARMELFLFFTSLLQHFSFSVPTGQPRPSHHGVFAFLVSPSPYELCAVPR
Chain of Rap guanine nucleotide exchange factor 4 (Homo sapiens) (Q8WZA2 whole entry, looked up): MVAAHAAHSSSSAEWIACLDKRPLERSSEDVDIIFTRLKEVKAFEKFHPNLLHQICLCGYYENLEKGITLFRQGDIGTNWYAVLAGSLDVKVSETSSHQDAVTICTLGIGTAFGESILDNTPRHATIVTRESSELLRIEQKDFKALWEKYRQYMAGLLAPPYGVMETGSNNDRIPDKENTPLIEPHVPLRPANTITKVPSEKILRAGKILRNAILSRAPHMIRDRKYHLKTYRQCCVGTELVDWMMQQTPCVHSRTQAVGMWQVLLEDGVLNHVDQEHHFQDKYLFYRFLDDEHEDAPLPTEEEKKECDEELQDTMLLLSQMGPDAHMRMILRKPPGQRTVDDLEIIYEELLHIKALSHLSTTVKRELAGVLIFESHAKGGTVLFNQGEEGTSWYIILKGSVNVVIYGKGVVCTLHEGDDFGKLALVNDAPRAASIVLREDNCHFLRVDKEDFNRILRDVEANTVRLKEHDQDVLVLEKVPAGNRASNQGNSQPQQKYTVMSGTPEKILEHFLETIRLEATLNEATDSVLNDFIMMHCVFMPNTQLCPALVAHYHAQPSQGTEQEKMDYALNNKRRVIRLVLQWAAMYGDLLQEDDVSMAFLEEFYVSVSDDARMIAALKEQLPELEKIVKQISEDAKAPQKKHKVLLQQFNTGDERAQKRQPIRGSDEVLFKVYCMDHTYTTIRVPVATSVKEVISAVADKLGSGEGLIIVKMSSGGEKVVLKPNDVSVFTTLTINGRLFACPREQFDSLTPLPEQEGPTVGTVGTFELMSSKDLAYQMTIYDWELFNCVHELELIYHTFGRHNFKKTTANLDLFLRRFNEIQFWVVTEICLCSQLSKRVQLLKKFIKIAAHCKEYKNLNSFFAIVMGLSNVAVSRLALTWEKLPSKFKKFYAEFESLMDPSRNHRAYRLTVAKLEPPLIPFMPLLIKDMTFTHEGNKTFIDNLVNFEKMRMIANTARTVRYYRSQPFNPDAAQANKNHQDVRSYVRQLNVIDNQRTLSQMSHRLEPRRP
Chain of Papain (Carica papaya) (P00784 whole entry, looked up): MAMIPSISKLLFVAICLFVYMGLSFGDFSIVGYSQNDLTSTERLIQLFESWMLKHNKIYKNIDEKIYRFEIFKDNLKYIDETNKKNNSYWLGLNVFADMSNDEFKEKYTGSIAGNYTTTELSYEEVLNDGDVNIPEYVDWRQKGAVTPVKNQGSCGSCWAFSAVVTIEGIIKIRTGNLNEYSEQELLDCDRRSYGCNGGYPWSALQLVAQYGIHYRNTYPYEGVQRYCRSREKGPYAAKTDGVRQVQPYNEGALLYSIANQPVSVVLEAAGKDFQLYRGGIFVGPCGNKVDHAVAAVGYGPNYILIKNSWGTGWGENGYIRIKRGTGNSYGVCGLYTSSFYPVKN

CC1(C)CC/C(=C/c2ccc(Cl)cc2)C1(O)Cn1cncn1 (stereo not given)
active: Potency [1] 9.41 µM

O=S(=O)(O)C(F)(F)C(F)(F)C(F)(F)C(F)(F)F
inactive: Potency [2] | Potency [3] | Potency [1] | Potency [4] | Potency [5]

COc1ccc(N(C(=O)Oc2c(C)cccc2C)c2ccnc(Nc3ccc(N4CCN(C)CC4)cc3)n2)c(OC)c1
inactive: Potency [2]
active: Potency [1] 1.9 µM | Potency [6] 21.3 µM | Potency [4] 4.68 µM | Potency [5] 5.25 µM

COC(=O)c1cncn1C(C)c1ccccc1 (stereo not given)
active: Potency [1] 7.76 µM | Potency [6] 11 µM
inactive: Potency [2] | Potency [3] | Potency [7] | Potency [8] | Potency [4] | Potency [5]

CC(=O)N(C)c1cccc(-c2ccnc3c(C(=O)c4cccs4)cnn23)c1
inactive: Potency [2] | Potency [1] | Potency [6] | Potency [4]

O=C(O)COc1nc(Cl)c(Cl)cc1Cl
inactive: Potency [2] | Potency [3] | Potency [1] | Potency [4] | Potency [5]

CCCCCCCCCC(CC)c1ccc(S(=O)(=O)O)cc1 (stereo not given)
active: Potency [1] 26.7 µM
inactive: Potency [2]

CS(=O)(=O)c1ccc(C(=O)C2C(=O)CCCC2=O)c([N+](=O)[O-])c1
inactive: Potency [2] | Potency [3] | Potency [1] | Potency [4] | Potency [5]

O=C(O)C(Cl)Cl
inactive: Potency [2] | Potency [3] | Potency [1] | Potency [6] | Potency [4] | Potency [5]

S=C(SSC(=S)N1CCCCC1)N1CCCCC1
inactive: Potency [2] | Potency [3] | Potency [1]

CCCN(CCC)c1c([N+](=O)[O-])cc(S(N)(=O)=O)cc1[N+](=O)[O-]
inactive: Potency [2] | outcome [10] | outcome [11]
active: Potency [3] 28.2 µM | Potency [1] 29.1 µM | Potency [9] 8.44 µM | Potency [4] 9.69 µM | Potency [5] 12.2 µM | Potency [12] 89.7 µM

O=C(Nc1ccccc1-c1ccc(Cl)cc1)c1cccnc1Cl
active: Potency [1] 22.4 µM
inactive: Potency [2] | Potency [3] | Potency [4]

CCCCc1ccc(C(=O)O)nc1
inactive: Potency [2] | Potency [1] | Potency [9] | Potency [6] | Potency [13]

O=[N+]([O-])c1cc([N+](=O)[O-])c2ccccc2c1
inactive: Potency [2] | Potency [3] | Potency [1] | Potency [6] | Potency [4] | Potency [5]

C=CC(=O)NCNC(=O)C=C
inactive: Potency [2] | Potency [1]

CCCCCCCCCCCCCCCC[N+](C)(C)C
active: Potency [3] 12.6 µM | Potency [1] 871 nM and 849 nM | Potency [8] 25.1 µM | Potency [4] 0.422 µM | Potency [5] 0.596 µM
inactive: Potency [2]

O=[N+]([O-])c1ccc([As](=O)(O)O)cc1
inactive: Potency [2] | Potency [1] | Potency [9] | Potency [6] | Potency [7]
1.4%: activity change, negative = inhibition [8]

C1CCC(NC2CCCCC2)CC1
active: Potency [1] 1.23 µM
inactive: Potency [2] | Potency [3] | Potency [8]

O=S(=O)(O)C(F)(F)C(F)(F)C(F)(F)C(F)(F)C(F)(F)C(F)(F)C(F)(F)C(F)(F)F
inactive: Potency [2] | Potency [1]

O=C(O)CNC(=O)c1c(O)c2ccccc2n(Cc2ccccc2)c1=O
inactive: Potency [2] | Potency [1] | Potency [9] | Potency [7] | Potency [4] | Potency [5]

CC1=NN=C(c2ccc(N)cc2)c2cc3c(cc2C1)OCO3
inactive: Potency [2] | Potency [13] | outcome [14] | outcome [10] | outcome [11] | Potency [12]
active: Potency [1] 19 µM | Potency [6] 7.56 µM

COc1nn(CSP(=S)(OC)OC)c(=O)s1
inactive: Potency [2]
active: Potency [1] 25.9 µM | Potency [6] 5.17 µM | Potency [4] 9.69 µM | Potency [5] 13.7 µM

O=S(=O)(c1ccc(Cl)cc1)c1ccc(Cl)cc1
active: Potency [6] 27.8 µM
inactive: Potency [2] | Potency [3] | Potency [4] | Potency [5]

CSCC[C@@H](NC(=O)[C@@H](Cc1ccccc1)NC(=O)CNC(=O)CNC(=O)[C@@H](N)Cc1ccc(O)cc1)C(=O)O
-0.623%: activity change, negative = inhibition [8]
inactive: Potency [2] | Potency [1] | Potency [7] | Potency [4] | Potency [5]

CCc1c(C(=O)C(N)=O)c2c(OCC(=O)O)cccc2n1Cc1ccccc1
-66.7%: activity change, negative = inhibition [8]
inactive: Potency [2] | Potency [1] | Potency [6] | Potency [7] | Potency [15] | Potency [4] | Potency [5]

O=C(O)COc1ccccc1
inactive: Potency [2] | Potency [3] | Potency [1] | Potency [6] | Potency [8] | Potency [4] | Potency [5]

Cc1cc(O)ccc1Cl
inactive: Potency [2] | Potency [3] | Potency [1] | Potency [8] | Potency [4] | Potency [5]

CO/C=C(/C(=O)OC)c1ccccc1Oc1cc(Oc2ccccc2C#N)ncn1
active: Potency [1] 39.9 µM | Potency [6] 3.66 µM | Potency [4] 24.3 µM | Potency [5] 24.3 µM
inactive: Potency [2] | Potency [3]
